Among the data in PubChem BioAssay (EPA / NIEHS) are outcome and AC50 values, retold here.

The source made the active and inactive calls. Rule for the calls: active = hit-call score of the fitted dose curve at least 0.9, where 1 is the maximum; inactive = score below 0.9.

Assay [1] can be described thus: ATG_CRE_CIS: Attagene CIS-FACTORIAL HepG2 Assay for human cAMP Responsive Element (CRE) binding protein 3 (AID 2282926). Particulars: HepG2 CRE cis-reporter, Attagene multiplexed mRNA; actives raise or lower the signal. The procedure, abridged: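 Readout: fluorescently labelled reporter transcripts resolved by capillary electrophoresis after RT-PCR, taken 24 h post-dosing in transfected HepG2. Endogenous transcription factor activity drives each cis-element reporter; gain or loss of signal fitted relative to DMSO control.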

The target of assay [2] is CCAAT/enhancer-binding protein beta (Homo sapiens) (UniProt P17676). Briefly: ATG_C_EBP_CIS: Attagene CIS-FACTORIAL HepG2 Assay for human CCAAT/Enhancer Binding Protein (C/EBP) beta (AID 2282927). Particulars: HepG2 Attagene cis-factorial transcription factor reporter; actives raise or lower the signal. In short, it runs like this: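 RT-PCR/capillary electrophoresis fluorescence of reporter mRNA, 24 h post-dose, in HepG2 cells carrying transfected cis-promoter reporter units. Bidirectional curve fitting against DMSO baseline captures gain or loss of signal.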

Assay [3] can be described thus: ATG_CMV_CIS: Attagene CIS-FACTORIAL HepG2 Assay for human CMV (Internal Marker) (AID 2282928).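 Note: endpoint acts as a background internal control marker rather than a target.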 As to conditions: HepG2 CMV promoter reporter, transcription factor profiling; actives raise or lower the signal. The procedure, abridged: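 Bidirectional fits against DMSO are applied to reporter mRNA, read by RT-PCR with capillary electrophoresis, from HepG2 cells exposed 24 h. The endpoint serves as an internal CMV background marker within the cis-factorial reporter panel.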

Assay [4] can be described thus: ATG_DR4_LXR_CIS: Attagene CIS-FACTORIAL HepG2 Assay for human Liver X Receptor (LXR), DR4 submotif (AID 2282929). As to conditions: HepG2 Attagene DR4 cis-reporter, mRNA transcription; actives raise or lower the signal. In short, it runs like this:
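HepG2, transient MRTU transfection, cis-element (DR4) promoter; 24 h compound exposure; total RNA → oligo(dT) RT → PCR → 6-FAM primer extension → HpaI cut → CE. Gain/loss vs DMSO, bidirectional fit.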

The target of assay [5] is Aryl hydrocarbon receptor (Homo sapiens) (UniProt P35869). Kind of assay: ATG_Ahr_CIS: Attagene CIS-FACTORIAL HepG2 Assay for human Aryl Hydrocarbon Receptor (Ahr) (AID 2282930). Particulars: HepG2 AhR cis-factorial reporter transcription; actives raise or lower the signal. The procedure, abridged:
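HepG2 cells transiently transfected with cis-element-driven multiplexed reporter transcription units; endogenous transcription factor activity measured as reporter mRNA 24 h after dosing. RT-PCR, 6-FAM labelling, HpaI digestion, capillary electrophoresis; bidirectional fitting versus DMSO baseline.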

Assay [6] in a line: ATG_AP_1_CIS: Attagene CIS-FACTORIAL HepG2 Assay for human Activator Protein 1 (AP-1) (AID 2282931). As to conditions: HepG2 Attagene cis-factorial AP-1 reporter mRNA; actives raise or lower the signal. In short, it runs like this:
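Transient MRTU transfection of HepG2 → 24 h chemical treatment → RNA isolation, RT-PCR, 6-FAM labelling, HpaI digest → capillary electrophoresis. Fit: bidirectional, DMSO negative control.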

Assay [7] in a line: ATG_AP_2_CIS: Attagene CIS-FACTORIAL HepG2 Assay for human Activator Protein 2 (AP-2) (AID 2282932). As to conditions: HepG2 AP-2 cis-reporter, Attagene transcription factor profiling; actives raise or lower the signal. The procedure, abridged:
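Cells (HepG2) transfected with promoter-driven reporter constructs, treated 24 h. Total RNA reverse-transcribed, reporter cDNA PCR-amplified, FAM-labelled by primer extension, digested, resolved by capillary electrophoresis. Activity fitted both directions versus DMSO.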

Assay [8] is described as follows: ATG_BRE_CIS: Attagene CIS-FACTORIAL HepG2 Assay for human Bone Morphogenetic Protein (BMP) Response Element (BRE) (AID 2282933). As to conditions: HepG2 BMP response element reporter, Attagene transcription factor profiling; actives raise or lower the signal. In short, it runs like this: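 Fluorescence-labelled reporter cDNA fragments, separated by capillary electrophoresis, gave the signal for this component of a 52-readout multiplex. HepG2 cells were transfected, exposed to chemicals for 24 h, and compared with DMSO using bidirectional fitting.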

Assay [9] has as its target Retinoic acid receptor alpha (Homo sapiens) (UniProt P10276). Kind of assay: ATG_DR5_RAR_CIS: Attagene CIS-FACTORIAL HepG2 Assay for human Retinoic Acid Receptor Alpha (RARE), DR5 submotif (AID 2282934). Particulars: HepG2 Attagene cis-factorial RARE DR5 reporter, mRNA; actives raise or lower the signal. The procedure, abridged:
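HepG2 cells transiently transfected with multiplexed reporter units under cis (DR5 RARE) promoters, so endogenous transcription factor activity is measured. After 24 h compound exposure, reporter mRNA is quantified by RT-PCR with fluorescent labelling and capillary electrophoresis; bidirectional fitting versus DMSO.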

Assay [10] has as its target Transcription factor E2F1 (Homo sapiens) (UniProt Q01094). Kind of assay: ATG_E2F_CIS: Attagene CIS-FACTORIAL HepG2 Assay for human E2F Transcription Factor 1 (AID 2282935). Particulars: HepG2 Attagene cis-reporter, E2F reporter RNA transcripts; actives raise or lower the signal. The procedure, abridged: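 First, HepG2 cells were transfected with reporter transcription units. Next, they were dosed for 24 h. Then RNA was isolated, converted to cDNA, PCR-amplified, FAM-labeled, HpaI-digested and analyzed by capillary electrophoresis.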

Assay [11] can be described thus: ATG_E_Box_CIS: Attagene CIS-FACTORIAL HepG2 Assay for human Enhancer Box (E-box) (AID 2282936). Particulars: HepG2 E-box cis-reporter transcription, actives raise or lower the signal. In short, it runs like this: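 Endogenous transcription factor activity was sensed in human HepG2 liver cells through transfected cis-promoter reporter units. After 24 h of dosing, total RNA was reverse-transcribed and reporter cDNA resolved by capillary electrophoresis.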

A short description of assay [12]: ATG_M_61_CIS: Attagene CIS-FACTORIAL HepG2 Assay for M61 Transcription Factor (Internal Marker) (AID 2282937). Particulars: HepG2 Attagene CIS-FACTORIAL M61 internal marker reporter; actives raise or lower the signal. The procedure, abridged: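 Human liver HepG2, transient MRTU transfection (cis promoter elements), 24 h compound. Total RNA → oligo(dT) RT → PCR → FAM label → HpaI → CE. Internal background marker; bidirectional fitting, DMSO = baseline.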

The nature of assay [13]: ATG_EGR_CIS: Attagene CIS-FACTORIAL HepG2 Assay for human Early Growth Response 1 (EGR1) (AID 2282938). As to conditions: HepG2 Attagene CIS-FACTORIAL EGR reporter mRNA; actives raise or lower the signal. The procedure, abridged:
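Transient transfection of human HepG2 with multiple cis-regulated reporter units, chemical exposure 24 h, total RNA isolated. Reverse transcription, PCR, fluorescent labelling and capillary electrophoresis quantify reporter transcripts; activity fitted bidirectionally against DMSO.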

A short description of assay [14]: ATG_M_19_CIS: Attagene CIS-FACTORIAL HepG2 Assay for M19 Transcription Factor (Internal Marker) (AID 2282939). Particulars: HepG2 Attagene CIS-FACTORIAL M19 internal marker reporter; actives raise or lower the signal. The procedure, abridged: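 HepG2, MRTU transient transfection, 24 h dosing. Total RNA → RT-PCR → 6-FAM primer extension → HpaI digest → CE fluorescence. Bidirectional curve fit, DMSO negative control.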

Assay [15] can be described thus: ATG_Ets_CIS: Attagene CIS-FACTORIAL HepG2 Assay for human Erythroblast Transformation Specific (ETS) (AID 2282941). As to conditions: HepG2 ETS cis-reporter transcription, actives raise or lower the signal. In short, it runs like this: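 Endogenous transcription factor activity read as reporter mRNA via RT-PCR and capillary electrophoresis, with gain or loss fitted bidirectionally against DMSO. Human HepG2 liver cells, transiently transfected CIS reporter constructs, 24 h exposure.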

The target of assay [16] is Hepatocyte nuclear factor 3-beta (Homo sapiens) (UniProt Q9Y261). Kind of assay: ATG_FoxA2_CIS: Attagene CIS-FACTORIAL HepG2 Assay for human Forkhead box A2 (FOXA2) (AID 2282942). As to conditions: HepG2 cis-reporter transcription factor activity, 24 h; actives raise or lower the signal. In short, it runs like this:
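Transient MRTU transfection of HepG2 liver cells; 24 h treatment; total RNA → oligo(dT) RT → PCR → FAM primer extension → HpaI cut → CE. Bidirectional fit vs DMSO.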

The nature of assay [17]: ATG_FoxO_CIS: Attagene CIS-FACTORIAL HepG2 Assay for human Forkhead box O (FoxO) (AID 2282943). As to conditions: HepG2 Attagene cis-reporter, FoxO element, mRNA; actives raise or lower the signal. In short, it runs like this:
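HepG2 cells transiently transfected with cis-promoter-driven multiple reporter transcription units; 24 h after chemical dosing, reporter mRNA quantified by RT-PCR, fluorescent primer extension, HpaI digestion and capillary electrophoresis. Bidirectional fitting versus DMSO baseline.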

The nature of assay [18]: ATG_GATA_CIS: Attagene CIS-FACTORIAL HepG2 Assay for human GATA Binding Protein (AID 2282944). As to conditions: HepG2 GATA cis-element reporter, Attagene multiplex mRNA; actives raise or lower the signal. In short, it runs like this:
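Cells: HepG2, transiently transfected with cis-regulated reporter transcription units. Exposure: 24 h. Detection: RT-PCR plus capillary electrophoresis of FAM-labeled fragments. Analysis: bidirectional, DMSO as baseline.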

Assay [19] can be described thus: ATG_GLI_CIS: Attagene CIS-FACTORIAL HepG2 Assay for human Zinc Finger Protein GLI1 (AID 2282945). As to conditions: HepG2, Attagene cis-factorial reporter mRNA, GLI element; actives raise or lower the signal. The procedure, abridged: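 HepG2 cells transiently transfected with cis-promoter multiplexed reporter units report endogenous transcription factor activity. After 24 h chemical exposure, reporter mRNA was quantified by RT-PCR, 6-FAM labelling, HpaI digestion and capillary electrophoresis, with bidirectional fitting against DMSO.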

Assay [20] addresses Bile acid receptor (Homo sapiens) (UniProt Q96RI1). Briefly: ATG_IR1_CIS: Attagene CIS-FACTORIAL HepG2 Assay for human Nuclear Receptor Subfamily 1 Group H Member 4 (NR1H4), IR1 submotif (AID 2282946). As to conditions: IR1 reporter transcription, actives raise or lower the signal. In short, it runs like this:
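Readout: reporter transcript levels by RT-PCR with fluorescent capillary electrophoresis, from HepG2 cells transiently transfected with multiplexed cis-regulated reporters and dosed 24 h. Gain- or loss-of-signal fitted versus DMSO negative control.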

Chain of Hepatocyte nuclear factor 3-beta (Homo sapiens) (Q9Y261 whole entry, looked up): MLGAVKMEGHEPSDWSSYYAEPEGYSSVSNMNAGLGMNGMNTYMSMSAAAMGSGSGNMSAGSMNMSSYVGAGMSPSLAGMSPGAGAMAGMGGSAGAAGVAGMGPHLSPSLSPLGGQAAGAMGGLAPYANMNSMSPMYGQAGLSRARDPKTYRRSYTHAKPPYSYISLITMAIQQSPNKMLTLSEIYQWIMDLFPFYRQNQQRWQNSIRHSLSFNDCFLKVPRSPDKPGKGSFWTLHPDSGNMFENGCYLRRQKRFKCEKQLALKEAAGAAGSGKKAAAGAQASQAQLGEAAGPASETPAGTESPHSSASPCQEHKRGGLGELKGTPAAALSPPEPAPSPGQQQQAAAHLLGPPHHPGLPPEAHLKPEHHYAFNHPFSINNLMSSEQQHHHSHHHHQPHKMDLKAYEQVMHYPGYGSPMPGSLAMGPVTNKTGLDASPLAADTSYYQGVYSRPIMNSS
Chain of Transcription factor E2F1 (Homo sapiens) (Q01094 whole entry, looked up): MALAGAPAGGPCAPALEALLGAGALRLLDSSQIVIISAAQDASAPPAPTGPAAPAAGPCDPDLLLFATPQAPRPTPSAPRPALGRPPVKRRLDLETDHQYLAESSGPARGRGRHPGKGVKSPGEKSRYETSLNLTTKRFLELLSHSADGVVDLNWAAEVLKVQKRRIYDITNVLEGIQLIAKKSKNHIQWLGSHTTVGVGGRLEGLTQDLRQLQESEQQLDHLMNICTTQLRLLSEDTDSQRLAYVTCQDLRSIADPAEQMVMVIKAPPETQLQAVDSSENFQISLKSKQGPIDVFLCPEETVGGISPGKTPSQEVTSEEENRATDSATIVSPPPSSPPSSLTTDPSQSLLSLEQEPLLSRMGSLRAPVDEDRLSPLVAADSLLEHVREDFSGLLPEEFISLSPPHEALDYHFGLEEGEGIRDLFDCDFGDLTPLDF
Chain of CCAAT/enhancer-binding protein beta (Homo sapiens) (P17676 whole entry, looked up): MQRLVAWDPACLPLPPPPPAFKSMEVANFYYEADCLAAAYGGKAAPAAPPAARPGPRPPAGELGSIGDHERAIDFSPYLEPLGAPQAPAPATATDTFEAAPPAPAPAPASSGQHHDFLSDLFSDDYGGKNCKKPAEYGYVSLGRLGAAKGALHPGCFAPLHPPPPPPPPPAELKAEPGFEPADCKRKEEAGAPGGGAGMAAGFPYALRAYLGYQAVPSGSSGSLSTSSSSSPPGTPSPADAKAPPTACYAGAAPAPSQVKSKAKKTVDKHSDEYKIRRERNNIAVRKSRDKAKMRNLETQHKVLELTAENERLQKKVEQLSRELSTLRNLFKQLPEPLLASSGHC
Chain of Retinoic acid receptor alpha (Homo sapiens) (P10276 whole entry, looked up): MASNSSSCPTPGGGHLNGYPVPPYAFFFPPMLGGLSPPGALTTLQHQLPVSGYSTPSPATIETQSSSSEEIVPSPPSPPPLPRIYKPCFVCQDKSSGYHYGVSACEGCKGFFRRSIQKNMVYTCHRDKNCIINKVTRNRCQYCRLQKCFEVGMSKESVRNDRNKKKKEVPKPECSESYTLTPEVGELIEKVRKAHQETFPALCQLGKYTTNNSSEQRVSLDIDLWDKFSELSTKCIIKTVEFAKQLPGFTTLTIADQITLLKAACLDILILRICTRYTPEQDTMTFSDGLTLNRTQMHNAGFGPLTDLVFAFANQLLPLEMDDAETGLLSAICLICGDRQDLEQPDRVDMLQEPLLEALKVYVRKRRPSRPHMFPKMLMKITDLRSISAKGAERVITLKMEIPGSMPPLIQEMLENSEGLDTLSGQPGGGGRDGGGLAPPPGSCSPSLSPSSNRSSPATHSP
Chain of Aryl hydrocarbon receptor (Homo sapiens) (P35869 whole entry, looked up): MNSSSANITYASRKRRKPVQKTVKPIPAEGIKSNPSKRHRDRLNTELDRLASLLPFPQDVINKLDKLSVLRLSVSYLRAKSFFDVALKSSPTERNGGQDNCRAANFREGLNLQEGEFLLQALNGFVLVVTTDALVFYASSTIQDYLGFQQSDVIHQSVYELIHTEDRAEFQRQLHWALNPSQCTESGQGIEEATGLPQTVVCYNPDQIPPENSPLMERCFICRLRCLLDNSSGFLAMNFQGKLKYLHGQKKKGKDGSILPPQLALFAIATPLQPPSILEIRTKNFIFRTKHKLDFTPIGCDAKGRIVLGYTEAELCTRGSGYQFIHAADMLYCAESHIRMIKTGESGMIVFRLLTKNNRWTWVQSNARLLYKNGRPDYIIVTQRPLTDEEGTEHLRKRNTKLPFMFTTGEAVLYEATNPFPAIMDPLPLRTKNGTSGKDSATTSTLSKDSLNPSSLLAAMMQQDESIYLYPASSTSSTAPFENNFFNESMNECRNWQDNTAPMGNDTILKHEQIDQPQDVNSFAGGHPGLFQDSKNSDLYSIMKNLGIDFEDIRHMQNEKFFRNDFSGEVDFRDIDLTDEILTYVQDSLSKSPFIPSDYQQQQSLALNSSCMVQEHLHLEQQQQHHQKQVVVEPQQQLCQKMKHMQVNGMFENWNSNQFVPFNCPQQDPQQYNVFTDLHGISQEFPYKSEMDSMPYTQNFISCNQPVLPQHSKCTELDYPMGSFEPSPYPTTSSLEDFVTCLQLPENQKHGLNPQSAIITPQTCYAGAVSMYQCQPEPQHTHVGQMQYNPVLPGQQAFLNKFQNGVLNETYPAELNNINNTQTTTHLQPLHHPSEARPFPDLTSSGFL
Chain of Bile acid receptor (Homo sapiens) (Q96RI1 whole entry, looked up): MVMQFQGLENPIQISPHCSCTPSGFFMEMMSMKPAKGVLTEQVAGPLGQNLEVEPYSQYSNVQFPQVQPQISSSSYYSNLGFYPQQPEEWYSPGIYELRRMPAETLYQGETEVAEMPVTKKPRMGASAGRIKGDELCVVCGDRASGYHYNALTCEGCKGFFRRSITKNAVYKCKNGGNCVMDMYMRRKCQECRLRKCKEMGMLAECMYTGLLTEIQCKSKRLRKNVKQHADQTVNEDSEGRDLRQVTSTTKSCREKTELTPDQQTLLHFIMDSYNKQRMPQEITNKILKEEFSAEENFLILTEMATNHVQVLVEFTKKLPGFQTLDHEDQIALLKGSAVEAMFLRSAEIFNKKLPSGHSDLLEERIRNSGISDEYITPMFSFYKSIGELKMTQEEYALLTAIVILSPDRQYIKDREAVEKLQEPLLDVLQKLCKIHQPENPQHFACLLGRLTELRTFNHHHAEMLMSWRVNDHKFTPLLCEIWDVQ

With `C=CC(C)C#N` (centres undefined), the call in assay [1], in assay [2], in assay [3], in assay [4], in [5] and in assay [6] was inactive. Moreover, the compound was called inactive in assay [7], in assay [8], in [9], in [10], in assay [11] and in assay [12]. Besides, the compound was classed as inactive in assay [13], in assay [14], in assay [15], in assay [16], in assay [17] and in assay [18]. Also, the call in assay [19] and in [20] was inactive.

As for `C=C[Si]1(C)O[Si](C)(C=C)O[Si](C)(C=C)O[Si](C)(C=C)O1` (centres undefined), the call in assay [1], in assay [2], in assay [5], in assay [7], in [8] and in assay [9] was inactive. In addition, the compound was classed as inactive in assay [10], in assay [11], in assay [12], in [13], in assay [14] and in [15]. The compound was called inactive in [16], in [17], in assay [18] and in assay [19]. For the same compound, the AC50 is 51.7 µM (active) in assay [3], 4.46 µM (active) in assay [4] and 36.1 µM (active) in assay [6].

On to `OCc1cccc(Oc2ccccc2)c1`, for which the compound was called inactive in [1], in assay [2], in [3], in assay [4], in assay [5] and in assay [6]. In addition, the call in assay [7], in assay [8], in assay [9], in assay [10], in assay [11] and in assay [12] was inactive. For the same compound, the compound was classed as inactive in assay [13], in assay [14], in assay [15], in [16], in [17] and in [18]. Moreover, the call in [19] and in assay [20] was inactive.
